Among all 320,000 compounds or so, about 8,000 (2.5%) were called active. The sample holds actives, similar compounds and a random draw of the others, so the mix is not that of the screen. Values without a mark were called inactive. No stated cut-off is given here; in the data, active means activation above about 47%; inactive means the rest.
Molecular target: Aryl hydrocarbon receptor (Homo sapiens) (UniProt P35869)
Experiment: AHR activators, primary screen, cell-based, luminescence, luciferase reporter, human (AID 2796);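 further: 0% = vehicle wells and 100% = reference agonist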
Settings: AHR-responsive luciferase reporter cells, at 5 µM, active compounds read high

Aryl hydrocarbon receptor (Homo sapiens), sequence (P35869 whole entry, looked up): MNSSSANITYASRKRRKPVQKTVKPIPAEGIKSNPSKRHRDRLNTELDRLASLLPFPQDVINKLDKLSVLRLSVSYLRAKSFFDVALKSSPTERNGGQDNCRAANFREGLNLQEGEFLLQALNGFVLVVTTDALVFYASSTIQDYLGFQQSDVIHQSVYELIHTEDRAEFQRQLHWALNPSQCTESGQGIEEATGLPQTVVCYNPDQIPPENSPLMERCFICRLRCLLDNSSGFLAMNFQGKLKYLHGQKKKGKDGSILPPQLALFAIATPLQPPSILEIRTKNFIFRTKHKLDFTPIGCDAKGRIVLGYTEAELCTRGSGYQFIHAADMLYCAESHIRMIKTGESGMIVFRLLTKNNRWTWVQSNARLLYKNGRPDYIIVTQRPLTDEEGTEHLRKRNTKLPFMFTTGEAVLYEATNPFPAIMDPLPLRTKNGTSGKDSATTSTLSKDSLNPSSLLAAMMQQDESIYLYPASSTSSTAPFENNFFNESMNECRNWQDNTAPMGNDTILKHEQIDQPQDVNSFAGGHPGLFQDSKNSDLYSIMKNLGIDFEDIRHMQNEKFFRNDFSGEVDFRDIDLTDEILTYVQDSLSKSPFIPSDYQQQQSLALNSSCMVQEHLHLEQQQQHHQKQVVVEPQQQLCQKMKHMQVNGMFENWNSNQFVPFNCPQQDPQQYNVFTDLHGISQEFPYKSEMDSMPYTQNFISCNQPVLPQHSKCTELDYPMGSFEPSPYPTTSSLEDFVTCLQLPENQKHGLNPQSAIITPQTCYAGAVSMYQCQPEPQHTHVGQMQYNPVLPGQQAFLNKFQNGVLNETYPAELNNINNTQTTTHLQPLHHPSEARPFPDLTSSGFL

Question: `CCCCn1c(N)c(N(Cc2ccccc2OC)C(=O)COc2cc(C)ccc2Cl)c(=O)[nH]c1=O` was tested. Which activation did it give?
Answer: Its activation is 4.71%.

Question: Which activation does the source give for `O=S(=O)(Cc1ccccc1)c1nc2ccccc2n1Cc1ccccn1` here?
Answer: The activation was -1.4%.

Question: For `CN1CCN(/N=C/c2ccc(-c3ccc([N+](=O)[O-])cc3)o2)CC1`, which activation is on record?
Answer: Its activation is 38.6%.

Question: With `COCCCn1c(SCc2cccc(OC)c2)nc2cc(OC)c(OC)cc2c1=N` as the molecule, how does the activation read?
Answer: The activation was 11.1%.

Question: How did the activation turn out when `Cc1ccc(-c2noc(CNC(=O)c3ccoc3C)n2)cc1` was run?
Answer: Its activation is 6.22%.

Question: With `O=C(Cc1ccccc1)N/N=C/c1ccc(Cl)cc1Cl` as the molecule, how does the activation read?
Answer: The activation was 1.3%.

Question: How did the activation turn out when `O=C(Cn1nnc(N2CCCCC2)n1)c1ccc(Cl)c(Cl)c1` was run?
Answer: Its activation is -3.18%.

Question: How did the activation turn out when `Cn1nc(-c2ccccc2)c2cc([N+](=O)[O-])ccc21` was run?
Answer: The activation was 67.7% (active).

Question: Which activation does the source give for `Cc1cccc(N(C(=O)Cn2nnc(-c3ccc(C)o3)n2)C(C(=O)NC2CCCC2)c2ccncc2)c1` (configuration not stated) here?
Answer: Its activation is -1.02%.

Question: With `Brc1ccccc1C1N=C(c2ccccc2)NO1` (configuration not stated) as the molecule, how does the activation read?
Answer: Its activation is 50.1% (active).

Question: For `Cc1nc(NC(CC(C)C)C(=O)O)c2nc(C)oc2n1` (configuration not stated), which activation is on record?
Answer: The activation was 1.08%.

Question: `CCOc1cccc(C(=O)Nc2nnc(-c3cccs3)s2)c1` was tested. Which activation did it give?
Answer: Its activation is 37.1%.

Question: How did the activation turn out when `O=C1c2ccccc2C2=Nc3ccccc3SC(c3ccccc3F)C12` (configuration not stated) was run?
Answer: Its activation is 74.3% (active).

Question: For `Cn1ccnc1-c1nnn(-c2ccc(F)cc2)n1`, which activation is on record?
Answer: The activation was -1.09%.

Question: For `CC1CCCN(S(=O)(=O)c2ccc(N(C(=O)c3cnccn3)C(C(=O)NC3CCCCC3)c3cccs3)cc2)C1` (configuration not stated), which activation is on record?
Answer: Its activation is 2.59%.

Question: How did the activation turn out when `CCOc1ccc(CN2CCN(CCCc3ccccc3)C(CCO)C2)cc1` (configuration not stated) was run?
Answer: The activation was 0.01%.

Question: Which activation does the source give for `FC(F)(F)c1cccc(NC(=S)Nc2cccc(Cl)c2)c1` here?
Answer: The activation was 6.14%.

Question: For `CCSc1nsc(NC(=O)Nc2cccc(C(C)=O)c2)n1`, which activation is on record?
Answer: The activation was 76.5% (active).

Question: With `Cc1c(CN2CC[C@@H](N3CCN(c4ccccn4)CC3)[C@H](O)C2)[nH]c2ccc(F)cc12` as the molecule, how does the activation read?
Answer: Its activation is 2.27%.

Question: How did the activation turn out when `CCOc1c2ccc(C(=O)NC3CCCc4ccccc43)cc2nn1CC` (configuration not stated) was run?
Answer: Its activation is 7.2%.

Question: `COc1ccccc1N1CCN(C(=O)Cn2nnc(-c3cccs3)n2)CC1` was tested. Which activation did it give?
Answer: Its activation is 4.18%.

Question: `Cc1ccc(C(=O)Cc2nnc(C)s2)cc1` was tested. Which activation did it give?
Answer: The activation was -0.8%.

Question: For `CN(CC(=O)Nc1ccc(Cl)cc1)C(=O)c1ccc(COc2ccccc2)cc1`, which activation is on record?
Answer: Its activation is 0.65%.

Question: Which activation does the source give for `O=C(CNC(=O)c1cc(=O)[nH]c2ccccc12)Nc1ccc(F)c(F)c1` here?
Answer: Its activation is 70.8% (active).

Question: `C(=N\Nc1ccc2ccccc2n1)/c1ccc2c(c1)OCO2` was tested. Which activation did it give?
Answer: Its activation is 101% (active).

Question: How did the activation turn out when `Cc1cccc(N=Nc2c(O)[nH]c3ccc(F)cc23)c1` was run?
Answer: Its activation is 93% (active).

Question: For `CC(C)NC(=O)COCc1cc(-c2ccc3c(c2)OCO3)on1`, which activation is on record?
Answer: The activation was 14.2%.

Question: How did the activation turn out when `CC(C)(C)c1ccc(SCCc2ccncc2)cc1` was run?
Answer: The activation was 14.1%.

Question: With `Nc1nnnn1/N=C/c1cccc(Br)c1` as the molecule, how does the activation read?
Answer: The activation was 0.74%.

Question: With `COc1cccc(-c2ccc3c(c2)S(=O)(=O)c2cccc(C(=O)O)c2C3=O)c1OC` as the molecule, how does the activation read?
Answer: The activation was -3.31%.

Question: Which activation does the source give for `CCC1C(=O)c2ccccc2N(C)C1=O` (configuration not stated) here?
Answer: The activation was 9.44%.

Question: For `CC(C)C(=O)Nc1ccc2oc(=O)ccc2c1`, which activation is on record?
Answer: Its activation is 1.62%.

Question: For `Cc1c2cnn(CC(=O)NCc3ccccn3)c(=O)c2c(C)n1Cc1ccc(Cl)cc1`, which activation is on record?
Answer: The activation was 1.4%.

Question: Which activation does the source give for `O=C1C=C(c2ccc(Cl)cc2)C(=O)N1Nc1ccccc1` here?
Answer: Its activation is -0.76%.

Question: With `CCc1nc2sc(C(=O)O)c(N)c2c2c1CCCC2` as the molecule, how does the activation read?
Answer: Its activation is 0.64%.

Question: `COc1cccc(-c2nc3cc(C)ccc3o2)c1` was tested. Which activation did it give?
Answer: Its activation is 83.1% (active).

Question: For `CCC(=O)N(Cc1cc2ccccc2[nH]c1=O)c1ccc(OC)cc1`, which activation is on record?
Answer: Its activation is 3.79%.

Question: Which activation does the source give for `CC1CCCCC1NCC(=O)Nc1ccccc1C(=O)Nc1ccccc1` (configuration not stated) here?
Answer: Its activation is -0.06%.

Question: `CC(=O)Oc1ccc(C(=O)Nc2nccs2)cc1` was tested. Which activation did it give?
Answer: Its activation is 1.87%.

Question: With `CN(CCc1ccccc1)C(=O)c1cccc(NC(=O)Cc2ccc([N+](=O)[O-])cc2)c1` as the molecule, how does the activation read?
Answer: The activation was -0.06%.

Question: For `COc1cc(C(=O)NCc2nnc(SCC(=O)Nc3nc4ccc(C)cc4s3)o2)cc(OC)c1OC`, which activation is on record?
Answer: Its activation is -5.66%.

Question: Which activation does the source give for `COCC1CCCN(Cc2nc(-c3ccc4c(c3)OCO4)no2)C1` (configuration not stated) here?
Answer: The activation was 52.6% (active).

Question: Which activation does the source give for `CC(=O)c1ccc(NC(=O)CCNS(=O)(=O)c2cc(Br)cnc2N)cc1` here?
Answer: Its activation is 2.25%.

Question: For `Cc1cs/c(=N\N=C\c2ccc(O)cc2)n1Cc1ccco1`, which activation is on record?
Answer: Its activation is 59.4% (active).

Question: `Cc1c(-c2ccccc2)n[nH]c1C(=O)N=Nc1c(O)[nH]c2ccccc12` was tested. Which activation did it give?
Answer: The activation was -6.16%.

Question: With `CCCCNC(=O)CSc1nc2n[nH]c(C)c2c(=N)n1-c1cccc(Cl)c1C` as the molecule, how does the activation read?
Answer: The activation was 13.7%.

Question: How did the activation turn out when `O=S(=O)(NCCSc1ccccn1)c1ccc(Cl)cc1` was run?
Answer: The activation was 0.03%.

Question: Which activation does the source give for `CC(C)N(C(=O)CSc1nnc(NC2CC2)s1)c1ccccc1` here?
Answer: Its activation is 7.53%.

Question: For `CN(CCN1CCOCC1)Cc1nc(-c2ccc3c(c2)OCO3)no1`, which activation is on record?
Answer: The activation was 10.5%.

Question: With `O=C(Nc1ccc2sc3ccccc3c(=O)c2c1)c1ccccc1Cl` as the molecule, how does the activation read?
Answer: The activation was 49.1% (active).

Question: With `Cc1ccnc(N2CCCC(C(=O)NC3CC3)C2)n1` (configuration not stated) as the molecule, how does the activation read?
Answer: The activation was 1.42%.

Question: With `Cc1noc(C)c1NC(=O)Nc1ccc2c(c1)C(=O)N([C@H](C)CO)C[C@H](C)[C@@H](CN(C)C(=O)Nc1ccc(C(F)(F)F)cc1)O2` as the molecule, how does the activation read?
Answer: Its activation is 3.05%.

Question: How did the activation turn out when `Cc1cc2c(=O)n(C)c(SCC(=O)c3cc4ccccc4o3)nc2s1` was run?
Answer: Its activation is 15.9%.

Question: For `CC(C)CNC(=O)COC(=O)c1ccccc1OCC(=O)Nc1ccc(Br)cc1`, which activation is on record?
Answer: The activation was -3.8%.

Question: How did the activation turn out when `Cc1c(C)c(C)c2[nH]c(=S)[nH]c2c1C` was run?
Answer: Its activation is 52.1% (active).

Question: With `O=C(COc1ccccc1F)Nc1nc(-c2ccccn2)cs1` as the molecule, how does the activation read?
Answer: The activation was 12.4%.

Question: With `Nc1ccc(S(=O)(=O)Nc2nccc(/C=C/c3ccc(Br)s3)n2)cc1` as the molecule, how does the activation read?
Answer: Its activation is -1.58%.

Question: With `CCOC(=O)C1CCN(c2ncnc3c2oc2ccc(Br)cc23)CC1` as the molecule, how does the activation read?
Answer: The activation was 66.9% (active).

Question: For `CCOc1ccc(S(=O)(=O)Nc2cccc(C(=O)NCC3(N4CCCCC4)CCCCC3)c2)cc1`, which activation is on record?
Answer: The activation was -2.77%.

Question: For `Cc1cc(C)n(CC(O)CN(c2ccccc2)S(=O)(=O)c2ccc3ccccc3c2)n1` (configuration not stated), which activation is on record?
Answer: Its activation is 2.73%.

Question: How did the activation turn out when `Cc1cccc(NC(=O)c2nnn(-c3cccc(C(F)(F)F)c3)c2N)c1` was run?
Answer: Its activation is -4.69%.

Question: With `O=C(CCS(=O)(=O)Cc1ccccc1)Nc1ccc2c(c1)OCCO2` as the molecule, how does the activation read?
Answer: The activation was 3.19%.

Question: How did the activation turn out when `CC(C)CNc1ncnc2c1cnn2Cc1ccc(Cl)cc1` was run?
Answer: The activation was 0%.

Question: How did the activation turn out when `O=C(NCc1ccc2c(c1)OCO2)c1cc([N+](=O)[O-])ccc1N1CCOCC1` was run?
Answer: The activation was -0.76%.

Question: For `COc1cc2[nH]c(=S)n(CCN3CCCCC3C)c(=O)c2cc1OC` (configuration not stated), which activation is on record?
Answer: Its activation is 7.8%.

Question: With `CCOC(=O)C1CCN(S(=O)(=O)c2ccc3c(c2)N(C)C(=O)CC(=O)N3C)CC1` as the molecule, how does the activation read?
Answer: Its activation is -0.75%.

Question: Which activation does the source give for `CCOC1CS(=O)(=O)CC1OCC` (configuration not stated) here?
Answer: The activation was 1.87%.

From PubChem BioAssay AID2796 (The Scripps Research Institute Molecular Screening Center, 2010)
